# The campaign covered roughly 65,000 compounds. About 2,100 (3.2%) showed an effect of 50% or more. The median lay at about -52%. Many of the other results were omitted from the sample, so strong results are more common in it than they were.
# Test system: Plasmodium falciparum
# Assay: Screen against P. falciparum Asexual Blood Stage (ABS), at 5uM
# Type: functional, Dd2
# Conditions: tested at 5 uM
row,Structure (SMILES),INHIBITION
1,Cc1cccc(C(=O)N2C[C@@H]3OCCN(CCN4CCCC4)[C@@H]3C2)n1,-112%
2,O=C(C1=COCCO1)N1CC(Oc2nc3c(C(F)(F)F)cccc3s2)C1,-41.7%
3,COc1cccc(CCC(=O)N2CCC[C@@H](N)[C@@H]2c2ccccc2F)c1,68%
4,Cc1cccc(Nc2cc(C3CCCN(CC(N)=O)C3)ccn2)n1 (stereo unspecified),-10.4%
5,COc1ccccc1N1CCN(C(=O)c2ccnc(N(C)C)c2)CC1,41.8%
6,CS(=O)(=O)N1CC2(CCCN(CC3CC3)C2)Cc2ccccc21 (stereo unspecified),69.8%
7,CC(C)Cc1noc(CN(C)c2cc(N(C)C)ncn2)n1,50.4%
8,c1cc(CN2CCCC2)cc(-n2ccnc2-c2ccncc2)c1,6.67%
9,Cc1noc(C(C)C)c1C(=O)NCCCN1CCCCCC1=O,-62.4%
10,CC(=O)N1CCc2nc(N3CCCC3)nc(C)c2C1,53.8%
11,O=C(NCc1ccco1)c1cc(N2CC[C@@H](O)C2)ccn1,-217%
12,CCc1c(C)sc2ncnc(N3CCN(C4CCOCC4)CC3)c12,33.7%
13,Cc1cc(C(=O)N2CCN(C)CC2)nn1CC(=O)NCc1cccs1,-139%
14,CN(C)CCN1CCCC12CCN(C(=O)c1ccoc1)CC2,-39%
15,Cc1cc(-c2cnc(N3CCN(C)CC3)nc2C(C)C)on1,52.5%
16,CCNC(=O)NC(=O)CN1CCC(c2cccc(F)c2)C1 (stereo unspecified),-4.74%

row,Structure (SMILES),INHIBITION
1,Cc1ccc(OCc2occc2C(=O)O)cc1,-66.2%
2,CN(C)C(=O)CN1C[C@H]2CC[C@@H](C1)N(C/C=C/c1ccc(F)cc1)C2,43.5%
3,O=C1C[C@@H]2CC[C@H](CN1)N2C(=O)Cc1ccsc1,-114%
4,CN(Cc1ccco1)[C@@H]1CN(Cc2cccs2)C[C@@H]2CCCO[C@@H]21,65.3%
5,Cc1csc(N2CCN(CC(=O)Nc3ccncc3)CC2C)n1 (stereo unspecified),-32.7%
6,CCc1ccc(S(=O)(=O)N2Cc3c(CN(C)C)nn(C)c3C2)cc1,63.9%
7,N#Cc1ccccc1N1CCN(C(=O)NCC(=O)N2CCCC2)CC1,-1.82%
8,CCOc1cccc2c1OCC(=O)N(c1ccc3c(c1)OCCO3)C2,-105%
9,CNc1nc2cn(C3CCCC3)c(=O)c-2c[nH]1,-45.905%
10,CCOCC(=O)N1CCC(C2CCN(Cc3ccc(Cl)cc3)C2)CC1 (stereo unspecified),0.245%
11,CCOCc1nc2c(c(N(C)Cc3nonc3C)n1)CCNCC2,47.4%
12,Cc1ccc(CN(Cc2c[nH]cn2)C2CC(C)(C)NC(C)(C)C2)o1,-50.8%
13,CN(C)c1cc(C(=O)N2CCCCCC2)ccn1,-8.55%
14,COc1ccc(CNCCn2c(C)nc3ccccc32)cc1O,-82.4%
15,O=C(CSCC1CC1)N1CCCN(c2ccc(F)cc2)CC1,-42.8%

# — ChEMBL document CHEMBL4513216, “Probing the Open Global Health Chemical Diversity Library for Multistage-Active Starting Points for Next-Generation Antimalarials” (ACS Infect Dis, 2020)
